Bioassay records from PubChem.
The list is not random: actives were taken first. Their share in the collection is about 21%.
Shiga toxin inh: blocks Shiga toxin action in Vero cells; 290,000 tested, 9.2% active; inhibition, % at 38.7 µM; Vero cells, Shiga toxin protein synthesis inhibition reporter; in the data active means inhibition mostly above about 28%, no sharp cut-off; inactive means mostly below about 43%
NS1 function inh: inhibitors of influenza NS1 protein function; 270,000 tested, 0.4% active; Potency, µM (top dose mostly 46.1 µM); calls by dose curve; further: actives are rising curves; nearly all actives have a fitted effect of over 50% in size
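A cell-based growth assay was used: compounds that relieve NS1-induced slow growth of budding yeast raise OD600. Assay medium was yeast nitrogen base with ammonium sulphate and -URA supplement, pH 6.0, with 2% galactose.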
Pf growth 48h: P. falciparum growth inhibition at 48 hours (one generation); P. falciparum luciferase growth in erythrocytes, 48 h; Potency, µM (top dose mostly 28.7 µM), actives largely listed as inhibitors; 310,000 tested, 5.9% active; AID 504832
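Parasite viability was followed by luminescence of a genomically integrated firefly luciferase. Cultures held 0.1% parasitemia at 2% hematocrit (final), incubated under 5% CO2 at 37 C.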
Pf growth 96h: inhibits malaria parasite growth, 96 h; Potency, µM (highest dose often 28.7 µM), usual class: inhibitors; AID 504834; 320,000 tested, 6.9% active; P. falciparum luciferase reporter growth, 96 h
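Parasite growth measured via integrated firefly luciferase reporter in P. falciparum. Infected erythrocytes at 2% hematocrit, 0.05% parasitemia final were treated 96 hours at 37 C under 5% CO2, and luminescence was read.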
Cycloheximide cs: affects cycloheximide protein synthesis inhibition readout, counter-screen; AID 2314; cell reporter, cycloheximide protein synthesis inhibition counterscreen; 300,000 tested, 12% active; max response, %; in the data active means max response mostly above about 13%, no sharp cut-off; inactive means mostly below about 14%; further: read at 38.3 µM for the half of the compounds with a filed dose
Numbers stand for hits; . = inactive; ? = inconclusive; / = not tested or not shown; + = active, no number; [ ] = remark or other dose. Unless noted, the call rests on the fitted dose curve; in most records, active means well fitted inhibition curve with a large enough effect; inconclusive means small, poorly fitted or top-dose-only effect, or another doubt; inactive means no such curve, though single readings can be large or run the other way.

SMILES	Shiga toxin inh	NS1 function inh	Pf growth 48h	Pf growth 96h	Cycloheximide cs
N#C/C(=C\c1ccc[nH]1)C(=O)c1ccccc1	99	.	.	.	33
COc1ccccc1NC(=O)Cc1nnc(SCC(=O)NC2=NCCS2)n1C	.	.	.	.	.
COC(=O)Cn1cnc2c(nnn2-c2ccc(OC)cc2)c1=O	.	.	.	?	.
Cc1nc(Cl)cc(N/N=C/c2ccc(O)cc2O)n1	28	.	.	?	44
COc1cc(/C=C/C(=O)Nc2cccnc2)cc(OC)c1OC	.	.	.	9.3µM	.
CCOC(=O)c1sc(NC(=O)c2ccc(OC)cc2)nc1C	.	.	.	?	.
Cc1cccc(Nc2nc(N)c([N+](=O)[O-])c(N3CC(C)CC(C)C3)n2)c1 (centres undefined)	.	.	13µM	?	.
Nc1ccc2nc(C(F)(F)F)[nH]c2c1	.	.	.	.	.
CCOC(=O)c1cccc(P(C)(C)=O)c1	.	.	.	.	.
O=C1C[C@@H](c2ccc(O)cc2)Oc2cc(O[C@@H]3O[C@H](CO)[C@@H](O)[C@H](O)[C@H]3O)cc(O)c21	.	/	/	/	.
O=c1ccc(/C=C/c2ccccc2)nn1Cc1ccccc1	.	.	/	.	.
Cc1ccc(-n2nnnc2SCC(=O)c2c(N)n(C3CC3)c(=O)[nH]c2=O)c(C)c1	/	/	10µM	5.9µM	/
O=C(Nc1ccc(S(=O)(=O)Nc2ccccc2)cc1)C1CC1	.	.	.	.	.
CCCc1ccc(C(=O)/C=C/N(C)C)cc1	42	.	.	.	14
Cc1cccc(OCC(=O)Nc2ccc3nc(C)sc3c2)c1	63	.	.	.	.
CCOc1ccc(S(=O)(=O)N(CC)CC(=O)NC2CCS(=O)(=O)C2)cc1 (centres undefined)	/	/	.	.	/
Cc1cc(C(=O)COc2cccnc2[N+](=O)[O-])c(C)n1Cc1ccco1	.	.	.	.	.
CC1CC1c1ccc(/C=C(\C#N)C(=O)Nc2ccccc2Cl)o1 (centres undefined)	30.1	.	.	.	51.7
COc1ccc(CC(=O)Nc2cc(Cl)ccc2O)cc1	.	.	?	?	11
CCN(CC)S(=O)(=O)c1cccc(C(=O)OCC(=O)NC(C)c2ccccc2)c1 (centres undefined)	.	/	.	.	.
Cc1nnc(SC2CC(=O)N(c3ccccc3)C2=O)s1 (centres undefined)	.	.	.	.	.
N#C/C(=C/c1ccc(N2CCOCC2)o1)C(=O)NC1CCCCC1	.	.	?	.	19
C=C1C2(C(=O)Nc3ccc(SC(F)F)cc3)CCC(C2)C1(C)C (centres undefined)	.	.	.	?	.
Cc1ccc(N2C(=O)[C@@H]3[C@H](C2=O)C2CCCN2[C@@H]3C(=O)c2ccccc2)cc1 (some centres undefined)	.	.	12µM	?	.
Cc1cccc(NC(=O)C(=O)NCc2ccccn2)c1	168	.	.	.	59
SMILES	Shiga toxin inh	NS1 function inh	Pf growth 48h	Pf growth 96h	Cycloheximide cs
C=CCNC(=O)/C(C#N)=C/c1ccc2c(c1)OCCO2	85.3	/	.	.	39.5
COc1ccc(C(=O)COC(=O)CCC(=O)Nc2ccc(C(C)=O)cc2)cc1	46.9	.	.	.	40.1
C=Cn1ccnc1P(=S)(c1ccc2c(c1)c1ccccc1n2CC)c1nccn1C=C	.	.	2.94µM	.	.
COc1cc(-c2nc(CN3CCN(C(=O)c4ccco4)CC3)c(C)o2)ccc1F	.	.	.	?	.
FC(F)(F)c1cccc(-c2nc3nc(Cl)c(Cl)nc3[nH]2)c1	102.2	.	.	.	50.3
Cc1cccc2c1cnn2C(=O)Nc1ccccc1Br	.	.	.	.	.
C/C(Cc1ccccc1)=N\NC(=O)CNC(=O)c1ccc(Cl)cc1	.	.	.	.	.
Cc1ccc(OCCN(C)C(=O)C2CCC(=O)N(CCCN3CCCC3=O)C2)cc1 (centres undefined)	.	.	.	.	.
N#C/C(=C\c1ccc(N2CCOCC2)o1)C(=O)Nc1ccc(O)cc1	68	.	?	.	31
Cc1cccc(OCCCC(=O)Nc2ccc(N(C)C)cc2)c1	121.9	.	.	.	84.2
CC(=O)NC(=S)Nc1sc2c(c1C#N)CCCCC2	84	.	.	.	30
CCN(CC)C(=O)c1nn(-c2ccc(OC)cc2)c(=O)c2c(N)scc12	.	/	/	/	.
CCC(=O)c1ccc(OCCSc2ncccn2)cc1	88	.	.	?	53
O=C(Nc1cccc(S(=O)(=O)N2CCOCC2)c1)C1CCCN(C(=O)c2ccc(Cl)cc2)C1 (centres undefined)	.	.	?	10µM	.
O=C(CNC(=O)c1ccccc1)OCc1cccc([N+](=O)[O-])c1	.	.	.	.	.
Fc1cccc2sc(N3CCOCC3)nc12	52	.	.	?	15
CCC(C)(C)n1nnnc1C(c1ccc2ncccc2c1)N1CCN(c2nc3ccccc3s2)CC1 (centres undefined)	.	.	5.2µM	.	.
CCCCNC(=S)NNC(=O)c1sccc1C	.	.	.	.	.
C/C(=C\C(=O)Nc1nccs1)c1ccccc1	116	.	.	.	57
CC(C)(C)n1[nH]c2c3c(ccc2c1=O)C(=O)c1ccccc1C3=O	.	.	1.3µM	/	24
O=[N+]([O-])c1cccc(-c2nc(-c3ccccn3)no2)c1	72	.	.	.	46
Cn1c(Cn2nnc3ccccc32)nnc1SCC(=O)N1c2ccccc2Sc2ccccc21	.	.	?	10µM	.
O=C(O)CCC(=O)Nc1ccccc1C(=O)N1CCN(c2ccc(Cl)cc2)CC1	.	.	.	.	.
CCOc1ccc(NC(=O)c2ccco2)c([N+](=O)[O-])c1	40	.	.	0.59µM	66
Cc1cc(C)c(N=Cc2c(O)c3ccccc3oc2=O)c(C)c1	/	.	10µM	.	15
SMILES	Shiga toxin inh	NS1 function inh	Pf growth 48h	Pf growth 96h	Cycloheximide cs
CN(Cc1nccn1C)C(=O)CC1C(=O)NCCN1CC(c1ccccc1)c1ccccc1 (centres undefined)	.	.	?	.	.
Cc1cccc(-n2c(C)cc(/C=N/n3cnnc3)c2C)c1	.	.	.	?	.
COc1ccc(C(=O)CSc2nnc(CN3CCCCC3)n2-c2ccc(Cl)cc2)cc1OC	.	.	?	10.4µM	.
COc1ccc(/C=N/n2c(N)nc3ccccc32)cc1OC	.	.	?	.[5.75 µM]	29
CN(c1ccccc1)S(=O)(=O)c1ccc(NC(=O)c2ccccc2)cc1	+	.	.	.	.
CCOc1ccc(CN2CCCC(N3CCN(c4ccc(OC)cc4)CC3)C2)cc1 (centres undefined)	.	.	?	?	.
Cc1ccc(C)c(N2CCN(C(=O)c3ccc(Cn4c(=S)[nH]c5ccc(N6CCOCC6)cc5c4=O)cc3)CC2)c1	.	/	2.6µM	4.1µM	.
CCOc1ccccc1C(=O)N1CCCCC1C (centres undefined)	.	.	.	.	.
Cc1cccc(N2CCN(S(=O)(=O)c3ccc4c(c3)CC(=O)N4C)CC2)c1C	.	.	9.3µM	?	.
Cc1cc(S(=O)(=O)/N=C(\N)c2ccc(C(N)=O)cc2)cc(C)c1F	.	.	.	.	.
CC(Sc1nnc(-c2ccccc2Br)o1)C(=O)N1CCOCC1 (centres undefined)	.	.	.	.	.
